High-throughput results (PubChem BioAssay)
A selection: hits, their analogues and other compounds. The true share with any hit is near 13%.
HCMV inh = human cytomegalovirus inhibition; activity change, negative = inhibition, % at 57.5 µM; HFF cells, HCMV-luciferase reporter, 72 h; active compounds read low; hit rate 4.5% among 410,000; AID 1259415; in the data active = activity change below about -60%; inconclusive = no clear call, values can overlap the other calls; inactive = above about -39%
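Inhibition of viral replication was scored as loss of reporter luminescence in HFFs infected with HCMV-luciferase (MOI 1 PFU/cell) for 72 h; compounds tested at 2 doses, normalized to buffer and Salinomycin controls.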
Pf growth 96h = P. falciparum growth inhibition at 96 hour, primary screen for plastid delayed-death inhibitors | P. falciparum luciferase reporter growth, 96 h | Potency, µM (doses to about 28.7 µM), inactives show at the highest dose activity change, negative = inhibition, most hits filed as inhibitors | hit rate 6.9% among 320,000 | AID 504834; note: potency is the fitted concentration of half-maximal effect
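Delayed-death screen, second-generation endpoint: infected erythrocytes, 2% hematocrit, 0.05% parasitemia final; 96 hours at 37 C, 5% CO2; luciferase detection reagent; luminescence decrease equals reduced growth.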
HCV inhibitor = HCV inhibition | Huh7.5.1 HCVcc-Cre infection, luciferase reporter, 44 h | Potency, µM (highest dose often 41.8 µM), for the others: at the highest dose activity change, negative = inhibition, hits mostly inhibitors | hit rate 3.4% among 340,000 | AID 651820; note: potency is the fitted concentration of half-maximal effect
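Cells seeded at 1,000/well and cultured 4 h, then compounds added followed by HCVcc-Cre virus (~0.5 moi). After 44 h further culture, luciferase substrate was added, plates held 15 min at room temperature, and luminescence read for 15 sec.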
Pf growth 48h = inhibits P. falciparum growth in the first generation, 48 h; hit rate 5.9% among 310,000; AID 504832; Potency, µM (highest dose often 28.7 µM), for the others: at the top dose activity change, negative = inhibition, usual class: inhibitors; P. falciparum luciferase growth in erythrocytes, 48 h; note: potency is the fitted concentration of half-maximal effect
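Luciferase-expressing P. falciparum in infected erythrocytes (2% hematocrit, 0.1% parasitemia final) in RPMI 1640/0.5% Albumax were exposed to compound for 48 hours at 37 C, 5% CO2; growth read as luminescence.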
Numbers without * were called inactive; u = inconclusive; x = no result given; [ ] = remark or other dose. Unless noted, calls come from the whole dose curve; as a rule, active = well fitted inhibition curve with a large enough effect; inconclusive = small, poorly fitted or top-dose-only effect, or another doubt; inactive = no such curve, though single readings can be large or run the other way. % is set by controls: 0 for no effect and ±100 for the full control effect.

SMILES | HCMV inh | Pf growth 96h | HCV inhibitor | Pf growth 48h
CCn1c(SCC(=O)Nc2nc(-c3ccc(C)cc3)cs2)nnc1-c1ccccc1O | -70* | -17% | 6.3µM* | u
OCCCn1c(C2CCCN2c2nc(-c3ccc(Cl)cc3)cs2)nc2cc(C(F)(F)F)ccc21 (configuration not stated) | -66* | x | u | x
CCNc1ccccc1CP(=O)(c1ccccc1)c1ccccc1O (configuration not stated) | -18 | 12µM* | -1% | 13µM*
Cn1cnc2c(=O)oc3ccc(S(=O)(=O)N4CCN(c5ccccc5F)CC4)cc3c21 | 9 | x | x | x
Cc1ccc(C)c(N2CCN(CCCNC(=O)Cn3cc4c(n3)CCCCC4)CC2)c1 | -30 | -16% | 5.6µM* | u
O=C(O)c1cccc(NC(=O)c2ccc3c(c2)C(=O)N(CC2CCCO2)C3=O)c1 (configuration not stated) | -108* | 5% | 2% | x
CCCCCn1c(=N)n(CC(O)COc2cccc(C)c2)c2ccccc21 (configuration not stated) | -105* | x | x | x
Cc1nc2c(-c3ccccc3)c(C)nn2c(C)c1CCC(=O)NCc1ccco1 | -98* | -2% | 5% | u
Cc1cc(C)cc(NC(=O)C(c2ccccc2)N2CCCC2)c1 (configuration not stated) | -8 | -7% | 15% | -19%
CC(C)CNc1ncnc2c1sc1nc(N3CCOCC3)c3c(c12)CC(C)(C)OC3 | -2 | u | u | u
CCOc1cc(NC(=S)NCC2CCCO2)c(OCC)cc1NC(=O)c1cccc(C)c1 (configuration not stated) | -30 | 12µM* | u | u
Cc1ccc(-c2nnc(SC(C)C(=O)NCC3CCCO3)nc2-c2ccc(C)cc2)cc1 (configuration not stated) | -19 | 9.3µM* | u | 13µM*
O=C(/C=C/c1ccccc1)NC(NC(=S)Nc1ccc(Cl)cc1Cl)C(Cl)(Cl)Cl (configuration not stated) | x | 21% | 10µM* | u
Cc1cccc(NC(=O)C(=O)NCCc2csc(-c3ccc(C(F)(F)F)cc3)n2)c1C | -3 | x | x | x
CCOc1ccccc1NC(=O)Cn1c(=O)n(Cc2nc(C)no2)c(=O)c2ccccc21 | 5 | x | x | x
Cc1ccc(S(=O)(=O)n2cc(-c3ccccc3)c3ccccc32)cc1 | -71* | u | u | 2.6µM*
CCCNC(=O)c1nnsc1S(=O)c1ccc(Cl)cc1 (configuration not stated) | -101* | u | u | u
O=C(COc1ccc(Br)cc1)Nc1ccccc1C(=O)N1CCOCC1 | -8 | 31% | x | 1%
O=C(CSc1nnc(CCc2nc3ccccc3[nH]2)n1-c1ccccc1)NCc1ccccc1 | 16 | 10µM* | -6% | u
CCOC(=O)c1ccccc1NC(=O)CSc1cn(CC(=O)N2CCOCC2)c2ccccc12 | -6 | x | x | x
COc1ccc(C(=O)Nc2cc3c4c(c2)CC(=O)N4CCC3)c(OC)c1 | x | 2% | 4µM* | -6%
Cc1nc2cc(F)ccc2n1C1CCN(Cc2nnnn2CCc2ccccc2)CC1 | -11 | u | 8% | 9.3µM*
COCCn1c(SCC(=O)Nc2cccc(OC)c2)nnc1-c1ccccc1 | -2 | 2.3µM* | -15% | -2%
Cc1ccc2c(c1)c1c(c(=O)n(-c3ccccc3)c(=O)n1CC(=O)c1ccc(F)cc1)n2C | 13 | x | x | x
CCC(C)[C@H](N)C(=O)N[C@H]1CCC2C3CC=C4C[C@@H](O)CC[C@]4(C)C3CC[C@@]21C (some centres not stated) | -1 | x | x | x
SMILES | HCMV inh | Pf growth 96h | HCV inhibitor | Pf growth 48h
O=C(CCn1cccn1)N1CCCC(Nc2ccc(F)c(F)c2)C1 (configuration not stated) | 22 | x | x | x
CC[C@H]1OC(=O)[C@H](C)[C@@H](O[C@H]2C[C@@](C)(OC)[C@@H](O)[C@H](C)O2)[C@H](C)[C@@H](O[C@@H]2O[C@H](C)C[C@H](N(C)C)[C@H]2O)[C@](C)(O)C[C@@H](C)C(=O)[C@H](C)[C@@H](O)[C@]1(C)O | -6 | u | 12% | 0%
O=C(c1ccco1)N1CCN(C(c2ccccc2)c2nnnn2Cc2cccs2)CC1 (configuration not stated) | -8 | -11%[5.75 µM] | -14% | -53%
N#CC1=C(N)Oc2n[nH]c(-c3ccc(F)cc3)c2C1c1cccnc1 (configuration not stated) | -19 | 5.9µM* | 17% | x
COc1ccccc1-c1nc2c(c(SCC(=O)Nc3ccc(C)c(C)c3)n1)Cc1c(CO)cnc(C)c1O2 | -76* | x | x | x
CCOC(=O)c1c(C)sc(-c2c(-c3ccc4c(c3)OCCO4)[nH]c3c2c(=O)[nH]c(=O)n3C)c1O | 62 | x | x | x
COc1ccc(C(=O)Nc2cccc(C(=O)N3CCN(C)CC3)c2)cc1 | 19 | 0.13µM* | 12% | 136%
CC(NS(=O)(=O)c1ccc(OCC(=O)NCc2ccncc2)cc1)c1ccccc1 (configuration not stated) | u | u | 14% | -7%
CC(/C=N/NC(=O)c1cc(-c2ccc(C)s2)[nH]n1)=C\c1ccccc1 | 5 | u | 5.6µM* | -17%
O=C(Nc1ccc(N2CCOCC2)c(Cl)c1)c1c(F)c(F)c(F)c(F)c1F | -27 | 10% | 8.9µM* | -13%
O=C(c1ccc2c(c1)N(Cc1cccc(Cl)c1)C(=O)c1ccccc1S2(=O)=O)N1CCN(Cc2ccccc2)CC1 | -67* | x | x | x
CC(=O)c1ccc(S(=O)(=O)N2CCn3cccc3C2c2ccccc2F)cc1 (configuration not stated) | 3 | x | x | x
CSCCC(NC(=O)c1ccccc1Cl)C(=O)N1CCN(C(C)=O)CC1 (configuration not stated) | 76 | -21% | -2% | u
CCOC(=O)c1cccc(NC(=O)CCc2c(C)nc3c4cccnc4nn3c2C)c1 | -6 | x | x | x
Cc1ccc2cccc(NC(=O)COc3ccccc3[N+](=O)[O-])c2n1 | 26 | x | x | x
Cc1ccccc1C(=O)N1CCC(N2CCN(Cc3ccc(F)cc3)C(=O)C2=O)CC1 | 18 | x | x | x
CC(C)(C)OC(=O)[C@H](Cc1ccccc1)NC(=O)c1nc[nH]c1C(=O)NCC(=O)OCc1ccccc1 | -61* | 115% | 5% | 77%
CC1CCN(c2ccccc2NC(=O)c2cc([N+](=O)[O-])ccc2N2CCOCC2)CC1 | -93* | u | u | u
C=CCN(CC=C)C(=S)Nc1ccc2nsnc2c1 | -4 | u | 2% | 8.3µM*
CC1(C)CC(=O)C=C(NNC(=O)C2CCCCC2)C1 | -17 | -11% | -4% | -4%
CCOC(=O)Nc1cc(C)ccc1OC | -1 | -3% | 10% | -20%
Cn1c(-c2cc(Cl)ccc2O)nc2c1c(=O)[nH]c(=O)n2Cc1ccccc1 | -5 | 10µM* | u | u
O=C(C[n+]1cccc(CNC(=O)c2ccc(OC(F)F)cc2)c1)Nc1ccc(SC(F)F)cc1 | 40 | 0.17µM* | u | 1.7µM*
Cc1ccc(N2C(=O)c3ccccc3C2Nc2ccc(S(=O)(=O)N3CCCCC3)cc2)nc1 (configuration not stated) | 11 | 10% | u | x
Cc1nn(CCC(=O)NC(C)C)c(=O)c2nn(-c3ccccc3)c(C)c12 | 5 | x | x | x
SMILES | HCMV inh | Pf growth 96h | HCV inhibitor | Pf growth 48h
O=C(NCCc1ccccc1Cl)[C@@H]1CCCN1C(=O)[C@@H](NS(=O)(=O)c1ccc(F)cc1F)C1CCCCC1 | 17 | x | x | x
COc1ccccc1NC(=O)CCN1CCC(C(N)=O)CC1 | 4 | x | x | x
Cc1ccc(N2CCN(C(=O)c3c4c(nc5ccccc35)C(=O)N(C3CCCCC3)C4)CC2)c(C)c1 | 40 | x | x | x
CCc1cc2c(nc1CC)CCN(CC/C(C)=N/O[C@@H](C)c1cc(-c3c(C)cc(C)cc3C)no1)C2 | x | 7.4µM* | -18%[8.37 µM] | u
CCC(C)(C)n1nnnc1C(c1ccncc1)N1CCC(C)CC1 (configuration not stated) | 7 | 5% | 4% | -24%
Cc1c(Cl)cccc1N/C(SCC(=O)N1CCCCCC1)=C(/C#N)c1nc2ccccc2s1 | -101* | 1.5µM* | u | 2.1µM*
